# Assay results: PubChem BioAssay AID1345082 (National Center for Advancing Translational Sciences (NCATS), 2018)
# In all, about 94,000 compounds went through this assay and about 4,000 (4.3%) were called active. Where a call stands in place of a potency, no number is given. Roughly 29% stayed inconclusive and do not appear here. Calls come from the whole dose curve; as a rule, active = well fitted inhibition curve with a large enough effect; inconclusive = small, poorly fitted or top-dose-only effect; inactive = no such curve, though single readings can be large or run the other way. The sample as a whole holds a higher share of actives than the screen did.
# Experiment: Cytotoxic Profiling in NIH 3T3 Cell Line of Diverse Libraries Using Quantitative High-Throughput Screening; note: nearly all actives have a fitted effect of over 55% in size
# Details: NIH 3T3 viability, CellTiter-Glo ATP luminescence, 48-72 h; series mostly up to 96.7 µM
# Summary of the method: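 Mouse fibroblast NIH 3T3 cells, 400 per well, received compound via pintool and were incubated for 48 or 72 hr prior to CellTiter-Glo ATP luminescence measurement.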
# Potency is the fitted concentration of half-maximal effect.
row,SMILES,Potency
1,CCOc1ccccc1CN1CCc2nc(N3CCN(C)CC3)[nH]c(=O)c2CC1,inactive
2,Cc1cc(C)cc(C(=O)NC2CCN(c3cnn(C)c(=O)c3)CC2)c1,39.8 µM (active)
3,Cc1noc(C)c1[S+](=O)([O-])NC1CCN(Cc2cccc(-c3ccc(F)c(F)c3)c2)CC1,14.1 µM (active)
4,COCc1cc(C[C@@H]2CC[C@H](O)[C@@H](CN(CC3CCCCC3)CC3CCCCC3)O2)no1,inactive
5,CCc1ccccc1S(=O)(=O)N1CCN(C2(CC)CCN(C(=O)C(C)C)C2)CC1 (stereo not given),inactive
6,CCN1CCc2[nH]cnc2C12CCN(C(=O)C1CCc3ccccc3C1)CC2 (stereo not given),inactive
7,O=C(CCc1nnn2c1CN(C(=O)NCCc1ccccc1)CC2)NC1CC1,inactive
8,O=C(NCc1ccccc1)c1ccc2nnc(C3CC3)n2c1,inactive
9,CN(C)C[C@@H]1CN(c2ncccn2)C[C@H]1NC(=O)Cc1ccccc1Cl,inactive
10,O=Cc1ccccc1-c1ccc(O)cc1,79.4 µM (active)
11,COc1ccccc1NC(=O)Cn1c(C)cc2nc3n(c(=O)c21)CCC3,inactive
12,O=C(C1CCCCC1)N1CCCC(n2cc(-c3nc(-c4ccccc4)no3)nn2)C1 (stereo not given),inactive
13,Cc1ccc2c(n1)N(C)[C@H](CO)CCN(Cc1ccccc1C)C2,inactive
14,O=C(NC1CCCN(Cc2ccc(-c3cncnc3)cc2)C1)C1CCCC1 (stereo not given),inactive
15,COCCOCC(=O)N1CCC2(CC1)CC(N(C(=O)c1ccccc1)C1CC1)CCO2 (stereo not given),inactive
16,CCCN(CC1CCOC1)C(=O)Nc1ccccc1C(F)(F)F (stereo not given),inactive
17,O=C(Cc1cccc(F)c1)Nc1cnc(-c2cccnc2)nc1,inactive
18,CNC(=O)[C@@H](c1ccccc1F)N1CCC[C@H]1C(=O)NCCOC,inactive
19,O=C1NCc2ccccc2CC12CCN(Cc1ccc(O)cc1)CC2,inactive
20,CC1(C)[C@H](Cc2cc(CCO)on2)C[C@@H]1NCC1CC1,inactive

row,SMILES,Potency
1,Cc1ccnc(N2CC[C@@H]3[C@@H](CCC(=O)N3CCc3ccccn3)C2)n1,inactive
2,Cc1ccc2c(n1)N(C)[C@H](CO)CCN(Cc1cccc(Cl)c1)C2,inactive
3,CC1=C[C@@H](CN2CCC(O)CC2)[C@H](C(C)C)C[C@H]1Cc1nnc(-c2ccccc2F)o1,112 µM (active)
4,COCCCNC(=O)N1CCC(Cc2noc(-c3ccncc3)n2)C1 (stereo not given),inactive
5,Cc1cc(=O)n(CC(=O)NCCc2ccc(Cl)cc2)c(N2CCc3ccccc3C2)n1,25.1 µM (active)
6,O=C(C1CCC1)N1CCC(Oc2cccnc2)C1 (stereo not given),inactive
7,O=C(c1ccccc1)N1CCCCC1c1nc(C2CC2)n[nH]1 (stereo not given),inactive
8,CN(c1ccccc1)c1cc(=O)c2ccnc(-c3ccc(CO)cc3)c2o1,8.91 µM (active)
9,CCC(CC)NC(=O)C1Cn2cccc2C(=O)N1Cc1cccnc1 (stereo not given),inactive
10,O=C(Nc1cccc(Cl)c1)[C@@H]1C[C@H](c2ccc(F)cc2)N([S+](=O)([O-])C2CC2)C1,79.4 µM (active)
11,CCn1ccc(C(=O)NC2CCCN(c3cc(-c4ccc(F)cc4)[nH]n3)C2)n1 (stereo not given),inactive
12,Cc1noc(C)c1[S+](=O)([O-])N1CC(Oc2ccc(F)c(F)c2)C1,inactive
13,CC1CCC2(CC1)OCC(C(=O)NCc1ccc3c(c1)OCO3)N2C(=O)c1ccccc1F (stereo not given),20 µM (active)
14,CNC(=O)[C@@H]1CN(C(=O)c2cccc(OC)c2)C[C@H]1COC,inactive
15,CN1C(=O)c2cccn2CC1C(=O)NC1CCN(Cc2ccccc2)CC1 (stereo not given),inactive
16,Cc1ccccc1NC(=O)CN1C(=O)NC(c2ccccc2Cl)C2=C1COC2=O (stereo not given),inactive
17,CCn1cc(S(=O)(=O)N2CC[C@H](CNC(C)=O)[C@H](N(C)C)C2)cn1,inactive
18,COCCc1noc(C2Cc3ccccc3N2C(=O)NCc2ccco2)n1 (stereo not given),inactive
19,CCc1noc(-c2cn(C3CCN(C(=O)c4ccc(Cl)cc4)C3)nn2)n1 (stereo not given),inactive
20,CCOCCNC(=O)C1CCCCN1Cc1ccc(-c2cc(F)ccc2OC)cc1 (stereo not given),39.8 µM (active)

row,SMILES,Potency
1,O=C(c1cccs1)N1CCOCC2(CN(Cc3cc(F)cc(F)c3)C2)C1,inactive
2,CC(=O)NC1CC2(CCN(C(=O)CCC(=O)O)CC2)c2ccccc21 (stereo not given),inactive
3,O=C1NC(=NC2CCCCC2)C2(CCCN([S+](=O)([O-])c3ccccc3)C2)N1c1cc(F)cc(F)c1 (stereo not given),inactive
4,O=C(NCCc1noc(C2CCCC2)n1)c1cc(F)c(F)cc1Cl,inactive
5,COCc1cccc(-c2n[nH]c3c2CC(=O)N(c2ccccc2)C3)c1,inactive
6,CCOC(=O)N1CCC(=O)N(Cc2ccccc2)Cc2cc(OC)ccc21,inactive
7,CC(C)OCCCNC(=O)C1Cn2cccc2C(=O)N1C (stereo not given),inactive
8,CC(C)c1ccc(CN2CCc3nc(N(C)C)[nH]c(=O)c3CC2)cc1,inactive
9,C[C@]1(CO)[C@H]2Cc3sc(NC(=O)C4CCC4)nc3[C@@H](CC(=O)N3CCCCC3)[C@]2(C)CC[C@H]1O,inactive
10,CC1=C[C@@H](CN2CCOCC2)[C@H](C(C)C)C[C@H]1Cc1nnc(-c2ccc([N+](=O)[O-])cc2)o1,35.5 µM (active)
11,Cn1nccc1C(=O)NC1CCCN(c2cc(-c3ccc(F)cc3)[nH]n2)C1 (stereo not given),inactive
12,Cc1noc(C2CC3(CCN(C(=O)c4cccnc4C)CC3)CN2C)n1 (stereo not given),inactive
13,COc1cccc(CN2CC3(C2)C(=O)N(Cc2ccccc2F)C(=O)[C@@H]2C[C@@H](O)CN23)c1,inactive
14,O=S(=O)(NCC1CNCCOC1)c1ccc(F)c(F)c1F (stereo not given),inactive
15,CN(CC1CCOCC1)C(=O)Cc1ccsc1,inactive
16,O=C(Nc1cccc(F)c1)c1cc2n(n1)CC(c1ccc(Cl)cc1)OC2 (stereo not given),inactive
17,NC(=O)c1cccc(-c2ncc3c(n2)OCCN(c2cccc(C(F)(F)F)c2)C3=O)c1,15.8 µM (active)
18,CC(C)NC(=O)N1CCN(CCCn2nc3n(c2=O)CCCC3)CC1,inactive
19,Cc1ccc(-c2ccccc2CN2CCN([S+](=O)([O-])c3cccc(C(F)(F)F)c3)CC2)cc1Cl,inactive
20,CC(C)CNc1ncnc2c1CN(C1CCC1)C(=O)CN2C,inactive
